High-throughput results: PubChem, Center for Chemical Genomics, University of Michigan
TAR Tat displ: TAR RNA-Tat peptide displacers, HIV-1, primary screen, biochemical, FRET, FAM/TAMRA-labeled Tat | hit rate 0.6% among 100,000 | z-score (no concentration beside the values) | HIV-1 TAR RNA, Tat peptide displacement FRET; active compounds read high; active means z-score of 3 or more in at least 2 runs
CDC25B-CDK2 inh: primary biochemical HTRF screen for blockers of M-phase inducer phosphatase 2 binding to CDK2/cyclin A | P30305+P24941 | HTRF CDC25B-CDK2/CyclinA binding, anti-His/anti-Flag; active compounds read high | z-score (concentration not given with the values) | hit rate 0.72% among 94,000 | AID 1259370, 2018; in the data active means z-score above about 3.2
Of the large screens only hits and unclear results are named; the others gave an inactive call. In the library only some 0.9% were active in any assay of this set; here they are far more common.

O=c1[nH]c2ccc(NCc3ccccn3)cc2[nH]1	CDC25B-CDK2 inh 13
Cc1nc2c3ccccc3nc(N3CCC(C(N)=O)(N4CCCCC4)CC3)n2n1	none
CCOCCCNC(=O)c1ccc2c(=O)[nH]c3c(C(=O)NC4CCCC4)sc(=S)n3c2c1	none (no result: CDC25B-CDK2 inh)
COc1ccc(Cl)cc1NC(=O)CCc1nnc2ccc(N3CCCC3)nn12	none (no result: CDC25B-CDK2 inh)
O=c1cc(CSc2nnc(-c3cccs3)o2)nc2sc(C3CCCCC3)nn12	none
Cc1cc(C)cc(NS(=O)(=O)c2cc3c(cc2C)n(C)c(=O)c(=O)n3C)c1	none (no result: CDC25B-CDK2 inh)
COc1ccccc1C1Nc2c(C)cccc2-c2cc(C)nn21 (stereo not given)	none
COCCn1c2c(c(=O)[nH]c1=O)C(c1ccc(SC)cc1)C1=C(N2)c2ccccc2C1=O (stereo not given)	none
CCOc1c(Br)cc(CNc2ccc3[nH]c(=O)[nH]c3c2)cc1OC	CDC25B-CDK2 inh 8.5
OC(c1ccccc1)(c1ccccc1)c1nc2ccccc2[nH]1	none
Cc1ccc(S(=O)(=O)Cc2csc(N3CCOCC3)n2)cc1	none (no result: TAR Tat displ)
COc1cc(CNc2ccc3[nH]c(=O)[nH]c3c2)cc(Br)c1OCc1ccc(F)cc1	CDC25B-CDK2 inh 7.2
O=c1cc(CSc2nnc(-c3ccc(Cl)cc3)o2)nc2sc(C3CC3)nn12	TAR Tat displ 14.5
Cc1cc(C)nc(SN=C2C=C(Cl)C(=O)C(Cl)=C2)n1	CDC25B-CDK2 inh 15.5 (no result: TAR Tat displ)
CC1CCN(C(=O)c2csc(S(=O)(=O)N3CCc4ccccc4C3)c2)CC1	none (no result: CDC25B-CDK2 inh)
Cc1ccc(-c2nnc(SCc3cc(=O)c4cccc(Cl)c4[nH]3)n2C)cc1	none (no result: CDC25B-CDK2 inh)
O=C(/C=C/c1cccnc1)c1ccc[cH-]1.[Fe+2].c1cc[cH-]c1	CDC25B-CDK2 inh 14.9 (no result: TAR Tat displ)
NC(CO)C(=O)NNCc1ccc(O)c(O)c1O (stereo not given)	TAR Tat displ 13
COc1cc(CNc2ccc3[nH]c(=O)[nH]c3c2)cc(Br)c1OC	CDC25B-CDK2 inh 8.7
O=C(NCc1ccco1)c1ccc2c(=O)[nH]c3c(C(=O)NC4CCCC4)sc(=S)n3c2c1	TAR Tat displ 16 (no result: CDC25B-CDK2 inh)
CCOc1ccc2ncc(S(=O)(=O)c3ccccc3)c(N3CCCCC3)c2c1	none
CSc1nc2c(c(Nc3cccc(O)c3)n1)CCC2	none
C#CCn1c(CCCC)nc2ccccc21	none
O=C(NCc1ccc2c(c1)OCO2)c1ccc2nc3[nH]c4ccccc4c3nc2c1	none (no result: CDC25B-CDK2 inh)
CCn1c2ccccc2c2cc(CN3CCN(Cc4cccc([N+](=O)[O-])c4)CC3)ccc21	none (no result: TAR Tat displ)
COc1ccc(C2OCC(C)(C)n3c(-c4ccccc4)c4c(=O)n(C)c(=O)n(C)c4c32)c(OC)c1 (stereo not given)	none
Cc1cccc(Nc2nc(-c3ccc(O)c(O)c3)cs2)n1	TAR Tat displ 16
COc1cccc(C2CC(=O)N3CN(C4CCCC4)CSC3=C2C#N)c1 (stereo not given)	CDC25B-CDK2 inh 5.7
COc1ccc(NC(=O)c2nn(-c3ccc(F)cc3)ccc2=O)c(OC)c1	none
CCCN1C(SCC(=O)c2ccccc2)=NS(=O)(=O)c2ccccc21	none (no result: CDC25B-CDK2 inh)
CCC1C(=O)C(C)(C)C(=O)OC1c1ccccc1F (stereo not given)	none (no result: TAR Tat displ)
CC(=O)CC(=O)Nc1ccccc1Cl	none (no result: TAR Tat displ)
COc1ccc(C2CC(=O)N3CN(c4ccc(C)c(C)c4)CSC3=C2C#N)c(OC)c1 (stereo not given)	CDC25B-CDK2 inh 3.7
COc1cccc(C2CC(=O)N3CN(c4ccccc4)CSC3=C2C#N)c1OC (stereo not given)	CDC25B-CDK2 inh 3.46
C#CCSc1nc2c(c(=O)[nH]1)C(c1ccc(F)cc1F)CC(=O)N2 (stereo not given)	none
O=C(Nc1ncc(Cc2ccc(F)cc2)s1)C1=Cc2cc(Br)ccc2OC=C1	none
O=C(NCc1ccccc1)N1CC2C=CC1C2 (stereo not given)	none
CCN1C(C(=O)OC)=C(OC(=O)COc2ccc3ccccc3c2)c2ccccc2S1(=O)=O	none
CCn1nc(C)c(CCNS(=O)(=O)c2ccccc2Cl)c1C	none (no result: CDC25B-CDK2 inh)
COc1ccc(CN2CSC3=C(C#N)C(c4ccc(Cl)cc4)CC(=O)N3C2)cc1 (stereo not given)	CDC25B-CDK2 inh 3.8
CCOCCCNc1ncc2c(n1)CC(c1ccco1)CC2=O (stereo not given)	none (no result: TAR Tat displ)
Cc1nn(CCCC(=O)NCCN2CCOCC2)c(=O)c2cc3sccc3n12	none
O=C(NCCSCc1ccco1)C1CCN(c2ccc(Cl)cc2)C1=O (stereo not given)	none (no result: CDC25B-CDK2 inh)
N#CC1=C2SCN(c3ccc(F)cc3)CN2C(=O)CC1c1c(F)cccc1Cl (stereo not given)	none
Cc1ccccc1C(=O)Nc1nc(SCc2ccc(Cl)cc2)n[nH]1	none (no result: TAR Tat displ)
COC(=O)C1C(=O)C2=C(CC1C)NC(C)=C(C(=O)OC1CCCCC1)C2c1ccc(OC)cc1OC (stereo not given)	none
COc1ccc(OC)c(C2CC(=O)N3CN(C4CCCCC4)CSC3=C2C#N)c1 (stereo not given)	CDC25B-CDK2 inh 5.3
Cn1c(=O)c2cc3cc(Cl)ccc3nc2c2c(=O)n(-c3ccccc3)c(=O)n(-c3ccccc3)c21	none (no result: TAR Tat displ)
Cc1ccc(-c2nc3cc(Cl)ccc3o2)cc1NC(=O)c1sc2ccccc2c1Cl	none (no result: TAR Tat displ)
COc1ccc(Nc2ncnc3sc(C(=O)O)c(C)c23)cc1OC	TAR Tat displ 35 (no result: CDC25B-CDK2 inh)
Cc1ccc(C2CC(=O)N3CN(c4ccc(Br)cc4)CSC3=C2C#N)o1 (stereo not given)	CDC25B-CDK2 inh 7.35
O=c1cc(-c2ccccc2)oc2ccc(-c3nn[nH]n3)cc12	none (no result: TAR Tat displ)
O=C(Nc1nn2c(-c3ccco3)nnc2s1)c1ccc(F)cc1	none
Cc1nc2scc(C)n2c(=O)c1S(=O)(=O)N1CCN(C(=O)c2ccco2)CC1	none
OCCNCc1cccc(Oc2nnnn2-c2ccccc2)c1	none (no result: CDC25B-CDK2 inh)
O=C(Cc1cccs1)Nc1ccc2[nH]c(=O)[nH]c2c1	none (no result: CDC25B-CDK2 inh)
Nc1ccc(F)c(-c2nnc(-c3ccccc3)o2)c1	TAR Tat displ 33 (no result: CDC25B-CDK2 inh)
O=[N+]([O-])c1ccc(N2CCN(c3ccccc3)CC2)s1	none (no result: CDC25B-CDK2 inh)
Cc1noc(NS(=O)(=O)c2ccc(NC(=O)c3nn(-c4ccccc4)ccc3=O)cc2)c1C	TAR Tat displ 16
Cc1ccc(-c2c(N3CCN(c4cc(C)ccc4C)CC3)c(=O)c2=O)cc1	none (no result: CDC25B-CDK2 inh)
COc1ccc(C2CC(=O)N3CN(c4ccc(Cl)cc4)CSC3=C2C#N)c(OC)c1 (stereo not given)	CDC25B-CDK2 inh 6
COc1cccc(C2CC(=O)N3CN(c4ccc(Br)cc4)CSC3=C2C#N)c1OC (stereo not given)	CDC25B-CDK2 inh 5.94
COC(=O)[C@]1(C)CC[C@]2(C)CC[C@]3(C)C4=CCc5c(cc(OC(C)=O)c(OC(C)=O)c5C)[C@]4(C)CC[C@@]3(C)C2C1 (stereo not given in full)	none (no result: CDC25B-CDK2 inh)
CCOC(=O)c1sc(=S)n(-c2ccc(OC)cc2)c1N	CDC25B-CDK2 inh 17
O=S1(=O)C[C@H](NCc2ccccc2Cl)[C@@H](S(=O)(=O)c2cccs2)C1	none
Cc1c(C(=O)O)sc2ncnc(N3CCC(c4ccccc4)C3)c12 (stereo not given)	none (no result: CDC25B-CDK2 inh)
COc1ccc(Br)cc1CNc1cc(C)cc(C)c1	none
COc1ccc(Br)cc1C1CC(=O)N2CN(c3ccccc3)CSC2=C1C#N (stereo not given)	CDC25B-CDK2 inh 7.6
Cc1nc2ccccn2c(=O)c1NC(=O)CCC1CCCCC1	none (no result: CDC25B-CDK2 inh)
CC(C)Cn1cc(NC(=O)NCc2ccc3c(c2)OCO3)c2ccccc2c1=O	none (no result: CDC25B-CDK2 inh)
COc1ccc(-c2noc(-c3nnn(-c4ccc(C)c(C)c4)c3N)n2)cc1	TAR Tat displ 4.7 (no result: CDC25B-CDK2 inh)
O=c1[nH]c(C2CCN(S(=O)(=O)Cc3ccc(F)cc3)CC2)nc2c1nnn2Cc1ccccc1	none
C[C@@H]1O[C@@H](O[C@H]2[C@H](Oc3cc(O)c4c(=O)cc(-c5ccc(O)cc5)oc4c3)O[C@H](CO)[C@@H](O)[C@@H]2O)[C@H](O)[C@H](O)[C@H]1O	none (no result: CDC25B-CDK2 inh)
O=c1[nH]cnc2nn(-c3ccccc3)cc12	TAR Tat displ 4.02
Cc1c(-c2nc(-c3ccccc3Cl)no2)nnn1-c1cc(F)ccc1F	none (no result: CDC25B-CDK2 inh)
Cc1ccc(-c2csc(NC(=O)c3c(-c4ccc(F)cc4)nc4n3CCS4(=O)=O)n2)cc1	none
CCOc1cc(C2CC(=O)N3CN(c4ccc(C)c(C)c4)CSC3=C2C#N)ccc1O (stereo not given)	none
